What all share (settings): concentration: 1 μM, replicates: in singlicate; n = 1
Experiment [1] relates to ULK3.
Experiment [2] relates to T1, VEGFR2.
T1 construct: gene KDR

Experiment [3] has as its system T2, VPS34.
T2 construct: gene PIK3C3

Experiment [4] concerns VRK2.
Experiment [5] has as its system WEE1.
The subject of experiment [6] is WEE2.
The subject of experiment [7] is WNK1.
Experiment [8] relates to WNK2.
Experiment [9] deals with WNK3.
In experiment [10] the test system is WNK4.
The subject of experiment [11] is T3, YANK1.
T3 construct: gene STK32A

Experiment [12] relates to T4, YANK2.
T4 construct: gene STK32B

The subject of experiment [13] is T5, YANK3.
T5 construct: gene STK32C

The subject of experiment [14] is T6, YES.
T6 construct: gene YES1

Experiment [15] concerns T7, YSK1.
T7 construct: gene STK25

Experiment [16] has as its system T8, YSK4.
T8 construct: gene MAP3K19

In experiment [17] the test system is ZAK.
Experiment [18] relates to ZAP70.
In experiment [19] the test system is T9, p38-alpha.
T9 construct: gene MAPK14

Experiment [20] has as its system T10, p38-beta.
T10 construct: gene MAPK11
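Also: KINOMEscan kinase panel screen.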

`Nc1ncnc2c1ncn2-c1cccc(F)c1` [SKF-97560]: the “%Inh” value in experiment [1] was determined as 21%; in [2], 6%; in experiment [3], 4%; in experiment [4] it was 29%; in experiment [5] it was 0%; in experiment [6], 0%. The “%Inh” value is reported as 3% in [7]; 73% in experiment [8]; 0% in experiment [9]; 54% in [10]; 17% in [11]; 0% in [12]. Besides, the “%Inh” value was found to be 0% in experiment [13]; 16% in experiment [14]; 0% in experiment [15]; 40% in experiment [16]; 26% in experiment [17]; 21% in experiment [18]. Moreover, the “%Inh” value in experiment [19] and in experiment [20] was 0% in each case.
Consider `COc1cc2ncn(-c3cc(OCc4ccncc4Br)c(C(N)=O)s3)c2cc1OC` [GW854278], for which the “%Inh” value in experiment [1] worked out at 36%; in experiment [2], 31%; in experiment [3] it was 58%; in experiment [4], 24%; in [5], 0%; in [6], 18%. The “%Inh” value in [7] turned out to be 19%; in [8] it was 35%; in experiment [9], 64%; in [10], 0%; in experiment [11] it was 0%; in experiment [12] it was 0%. Further, the “%Inh” value in experiment [13] was 0%; in [14], 0%; in [15] it was 0%; in experiment [16], 61%; in experiment [17], 15%; in experiment [18] it was 0%. Besides, the “%Inh” value in [19] is 4%; in experiment [20], 0%.
Consider `Cc1ccc(Oc2ccc(Nc3ncnc4cc[nH]c34)cc2C)cn1`, for which the “%Inh” value in experiment [1] amounted to 22%; in [2], 15%; in experiment [3], 20%; in experiment [4], 0%; in [5], 0%; in experiment [6], 0%. Besides, the “%Inh” value came out at 0% in experiment [7]; 0% in [8]; 10% in [9]; 0% in [10]; 5% in experiment [11]; 22% in experiment [12]. For the same compound, the “%Inh” value is on record as 11% in experiment [13]; 3% in experiment [14]; 0% in [15]; 14% in experiment [16]; 5% in experiment [17]; 0% in experiment [18]. Also, the entries for the “%Inh” value in [19] and in experiment [20] were 5% and 28%, respectively.
`COc1cc(Nc2nccc(N3CCC(NC(=O)C(C)c4ccc(Cl)cc4)C3)n2)cc(OC)c1OC` (centres unmarked) [GSK1379757]: the “%Inh” value in experiment [1] is on record as 42%; in experiment [2] it was 0%; in [3], 0%; in experiment [4], 0%; in experiment [5] it was 30%; in experiment [6], 0%. The “%Inh” value in experiment [7] came to 9%; in experiment [8], 0%; in experiment [9] it was 15%; in [10], 10%; in [11] it was 0%; in experiment [12], 0%. The “%Inh” value in [13] is listed as 0%; in experiment [14], 5%; in [15], 6%; in experiment [16], 29%; in experiment [17], 0%; in experiment [18], 0%. Further, the results for the “%Inh” value in experiment [19] and in experiment [20] were 10% and 0%, respectively.
In the case of `COc1ccc(-n2cnc3c(N)ncnc32)cc1` [SKF-97236], the “%Inh” value in experiment [1] is on record as 10%; in experiment [2], 0%; in experiment [3], 27%; in experiment [4], 0%; in [5], 0%; in [6], 0%. Moreover, the “%Inh” value in [7] was found to be 11%; in experiment [8], 19%; in experiment [9], 0%; in experiment [10], 0%; in [11] it was 0%; in experiment [12], 10%. Moreover, the “%Inh” value in experiment [13] was determined as 0%; in experiment [14], 0%; in experiment [15] it was 0%; in experiment [16], 34%; in experiment [17], 15%; in experiment [18], 0%. For the same compound, the “%Inh” value in experiment [19] worked out at 0%; in experiment [20] it was 21%.
For the compound `COc1ccc(Nc2nccc(N3CCC(NS(=O)(=O)c4ccc(NC(C)=O)cc4)C3)n2)cc1` (centres unmarked) [GSK1379729], the “%Inh” value in experiment [1] came out at 42%; in experiment [2], 0%; in [3], 92.3%; in experiment [4], 16%; in experiment [5], 37%; in experiment [6], 11%. Moreover, the “%Inh” value in [7] is given as 24%; in experiment [8], 38%; in [9], 0%; in [10] it was 29%; in [11], 8%; in [12], 3%. The “%Inh” value in experiment [13] is given as 0%; in experiment [14], 10%; in experiment [15], 0%; in experiment [16], 1%; in experiment [17], 24%; in [18], 0%. For the same compound, the “%Inh” value is 82% in experiment [19] and 17% in experiment [20].
Take `Cc1ccccc1COc1cc(-n2cnc3cc(Cl)ccc32)sc1C(N)=O` [GW813349]: the “%Inh” value in experiment [1] was determined as 0%; in experiment [2], 11%; in experiment [3], 84%; in experiment [4], 0%; in experiment [5] it was 4%; in experiment [6], 5%. Also, the “%Inh” value was found to be 0% in [7]; 0% in experiment [8]; 6% in experiment [9]; 0% in [10]; 14% in [11]; 2% in experiment [12]. Moreover, the “%Inh” value in experiment [13] worked out at 35%; in experiment [14], 0%; in experiment [15], 0%; in [16] it was 10%; in experiment [17] it was 0%; in [18], 19%. The “%Inh” value in experiment [19] is on record as 0%; in experiment [20], 5%.
Regarding `CCCNC(=O)Nc1ccc(Oc2ncnc3ccn(C)c23)cc1`, the “%Inh” value in experiment [1] was found to be 30%; in [2] it was 13%; in [3], 34%; in experiment [4] it was 0%; in [5] it was 0%; in experiment [6], 13%. Besides, the “%Inh” value in experiment [7] is listed as 0%; in experiment [8] it was 3%; in experiment [9], 0%; in experiment [10], 0%; in [11], 0%; in experiment [12], 8%. Also, the “%Inh” value in [13] came to 13%; in experiment [14], 0%; in [15] it was 3%; in [16] it was 33%; in [17] it was 1%; in experiment [18] it was 0%. In addition, the “%Inh” value in experiment [19] was found to be 2%; in experiment [20], 15%.
With `Nc1n[nH]c2ncc(-c3ccccc3)cc12` [SB-517081], the “%Inh” value in [1] stood at 14%; in experiment [2], 16%; in [3] it was 0%; in [4], 11%; in [5], 17%; in [6] it was 2%. Further, the “%Inh” value in experiment [7] was 12%; in experiment [8] it was 0%; in experiment [9], 27%; in experiment [10], 35%; in experiment [11], 9%; in experiment [12], 0%. Also, the “%Inh” value in [13] is on record as 23%; in experiment [14], 20%; in experiment [15] it was 8%; in experiment [16] it was 52%; in experiment [17], 25%; in experiment [18] it was 0%. Besides, the “%Inh” value was found to be 13% in experiment [19] and 0% in experiment [20].
On to `CCn1c(-c2nonc2N)nc2ccccc21` [SB-693162/GW549034], for which the “%Inh” value in [1] is 20%; in experiment [2], 40%; in [3], 2%; in experiment [4] it was 0%; in [5], 0%; in experiment [6], 0%. For the same compound, the “%Inh” value in experiment [7] came out at 0%; in experiment [8], 39%; in experiment [9], 0%; in experiment [10], 6%; in [11], 46%; in [12], 0%. In addition, the “%Inh” value in experiment [13] is listed as 0%; in experiment [14] it was 0%; in [15], 0%; in experiment [16], 87%; in experiment [17], 0%; in [18], 0%. Further, the “%Inh” value in [19] is 23%; in [20], 1%.

The values are drawn from publication PMC5540273 (PLoS ONE, 2017).
